# Rows were chosen to be rich in hits. Some 0.59% of all compounds tested hit in one or more screens of this group.
# mIDH1 inhibitor: human IDH1 R132H inhibition. O75874. IDH1-R132H enzyme, NADPH consumption, diaphorase/resazurin fluorescence. Potency, µM (doses to about 76.6 µM), inactives show at the highest dose activity change, negative = inhibition, usual class: inhibitors. 390,000 tested, 0.093% active. AID 602179; also: potency is read from the fitted curve at half-maximal effect; % is scaled to controls: 0 for no effect and ±100 for the full control effect; nearly all actives have a fitted effect of over 65% in size
#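 IDH1-R132H (0.5 ug/mL dispensed) in pH 7.5 Tris buffer was preincubated 30 min with compound, then given a substrate mix of 0.016 mM NADPH and 2 mM alpha-KG for 80 min at room temperature; remaining NADPH was read by diaphorase/resazurin fluorescence.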
# LDHA block: blocks human lactate dehydrogenase A; AID 1347041; purified LDHA, NADH/diaphorase-resazurin fluorescence; active compounds read low; P00338; activity change, % (values are at about 110 or 230 µM); 480,000 tested, 0.15% active; in the data active = activity change below about -30%; inconclusive = mostly about -25% to -30%;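 also: plate controls were DMSO wells for no effect and wells without enzyme for full effect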
#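 Resorufin fluorescence (ex540/em590), read at 0 and 20 min after diaphorase/resazurin addition, reports the NADH left after a 5 min room-temperature reaction of 2 nM human LDH5 with 0.06 mM NADH and 0.2 mM pyruvate.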
# Vif-A3F inh: inhibitors of Vif-A3F interaction; HeLa A3F-eYFP + Vif (tagged APOBEC3F with the HIV-1 protein that degrades it), YFP fluorescence increase; Potency, µM (series often up to 46.1 µM), for inactives: at the highest dose activity, negative = active; 390,000 tested, 0.2% active; AID 602313; also: potency is read from the fitted curve at half-maximal effect; % of control where 0% means no effect; nearly all actives have a fitted effect of over 65% in size
#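 Fluorescence increase (Ex 488/Em 500-530) after overnight compound treatment at 37 deg C flags inhibition of Vif-driven A3F-eYFP loss in stable HeLa A3F-eYFP/Vif cells seeded overnight beforehand.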
# PINK1 expr mod: PINK1 expression modulation; 410,000 tested, 0.2% active; PINK1 immunofluorescence, high-content cytometry, 24 h; Potency, µM (titrated, usually from 76.6 µM), for the others: top-dose activation (PINK1 increase), actives largely listed as activators; active = well fitted activation curve with a large enough effect; inconclusive = small, poorly fitted or top-dose-only effect; cell line not stated here; also: potency is read from the fitted curve at half-maximal effect; % of control where 0% means no effect; nearly all actives have a fitted effect of over 65% in size
#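 Compound titrations (5 concentrations, 24 h) on a stable cell line; DMSO and CCCP controls. Endpoint: fixed-cell PINK1 immunofluorescence with mitochondrial, cell and nuclear markers, scanned by microplate cytometer.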
# PTHR1 ag: agonists of human PTHR1 parathyroid hormone receptor; HEK293 GP2 PTHR1 cells, GloSensor cAMP luminescence, 1 h; Potency, µM (top dose mostly 115 µM), for the others: top-dose activation, actives largely listed as activators; 410,000 tested, 0.075% active; AID 743266; also: potency is read from the fitted curve at half-maximal effect; nearly all actives have a fitted effect of over 55% in size
# Target sequence (Q03431 whole entry, looked up): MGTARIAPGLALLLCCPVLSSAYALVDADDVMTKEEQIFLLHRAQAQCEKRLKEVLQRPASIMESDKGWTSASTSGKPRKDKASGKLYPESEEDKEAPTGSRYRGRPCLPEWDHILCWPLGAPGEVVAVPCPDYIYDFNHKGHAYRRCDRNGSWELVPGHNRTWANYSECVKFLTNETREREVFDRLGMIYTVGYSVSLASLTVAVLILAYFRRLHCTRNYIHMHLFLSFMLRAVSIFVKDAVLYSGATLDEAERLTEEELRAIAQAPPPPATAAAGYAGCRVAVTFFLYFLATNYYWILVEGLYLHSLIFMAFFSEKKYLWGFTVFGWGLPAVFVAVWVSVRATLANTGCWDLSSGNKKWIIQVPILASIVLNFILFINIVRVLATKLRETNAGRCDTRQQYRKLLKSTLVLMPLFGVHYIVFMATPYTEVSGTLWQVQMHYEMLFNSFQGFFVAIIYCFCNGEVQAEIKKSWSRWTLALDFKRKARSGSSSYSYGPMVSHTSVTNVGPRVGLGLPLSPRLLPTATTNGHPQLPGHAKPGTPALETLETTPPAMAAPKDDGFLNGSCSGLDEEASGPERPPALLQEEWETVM
#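 HEK-293-derived GP2 cells expressing PTHR1 and a GloSensor cAMP reporter, 3,000/well, plated overnight, given luciferin plus IBMX (each 0.5 mM as added) for 1 h at 37 °C, then compound for 1 h at 37 °C. Luminescence was read after 15 min at room temperature.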
# Vif-A3G inh: blocks the Vif interaction with human APOBEC3G; Q9HC16; HeLa A3G-eYFP + Vif (tagged APOBEC3G with the HIV-1 protein that degrades it), YFP fluorescence, overnight; Potency, µM (series often up to 46.1 µM), for the others: at the highest dose activity, negative = active, hits mostly inhibitors; 410,000 tested, 0.076% active; also: potency is read from the fitted curve at half-maximal effect; % is scaled to controls: 0 for no effect and ±100 for the full control effect; nearly all actives have a fitted effect of over 60% in size
#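 Read-out is eYFP fluorescence (Ex 488/Em 500-530) from Vif-expressing HeLa A3G-eYFP cells; more signal means A3G escaped Vif-mediated degradation. Cells plated overnight, compound pinned in, incubated overnight at 37 deg C.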
# Resorufin autofl: counter-screen for mutant IDH1 inhibitors: fluorescence interference; shares compounds with mIDH1 inhibitor; Resorufin detection reagent fluorescence interference, cell-free; inhibition of signal, % at 51.2 µM; 750 tested, under 10 active; AID 623980;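 also: 0% = wells with normal resorufin and full inhibition = wells lacking resorufin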
# WT IDH1 inh: inhibits human wild-type IDH1, mutant selectivity check | shares compounds with mIDH1 inhibitor | 750 tested, 9% active | AID 623995 | WT IDH1 enzyme, NADPH diaphorase/resazurin fluorescence | Potency, µM (titrated, usually from 115 µM), inactives show at the highest dose activity change, negative = inhibition, usual class: inhibitors;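 also: potency is read from the fitted curve at half-maximal effect; 0% = full WT IDH1 enzyme control and full inhibition = no enzyme wells; nearly all actives have a fitted effect of over 55% in size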
# mIDH1 confirm: mutant IDH1 (human) inhibition, confirmed; shares compounds with mIDH1 inhibitor; IDH1 R132H enzyme, NADPH diaphorase/resazurin fluorescence; Potency, µM (series often up to 76.6 µM), for inactives: at the top dose activity change, negative = inhibition, most hits filed as inhibitors; 750 tested, 83% active; also: potency is read from the fitted curve at half-maximal effect; nearly all actives have a fitted effect of over 50% in size
# The depositor's hits bear a star; i = inactive; ? = inconclusive; . = not tested or not shown; [ ] = dose if it differs, or a comment. Unless noted, calls follow the shape of the dose curve; as a rule, active = well fitted curve in the direction sought with a large enough effect; inconclusive = small, poorly fitted or top-dose-only effect, or another doubt; inactive = no such curve, though single readings can be large; an effect the other way counts as inactive or inconclusive.
SMILES,mIDH1 inhibitor,LDHA block,Vif-A3F inh,PINK1 expr mod,PTHR1 ag,Vif-A3G inh,Resorufin autofl,WT IDH1 inh,mIDH1 confirm
Cc1ccc(Nc2nnc(SC/C(O)=C(\C#N)c3nc4ccccc4[nH]3)s2)c(C)c1,6%,3,-30%,0%,-5%,-1%,.,.,.
CCc1ccc(C2c3c(-c4cc(C)ccc4O)n[nH]c3C(=O)N2Cc2cccnc2)cc1 (stereo not drawn),28µM*,2,2%,0%,-35%,-11%,-7,-3%,16µM*
CC(NC(=O)CCc1ccc(C#N)cc1)c1cccs1 (stereo not drawn),.,2,.,.,.,.,.,.,.
O=C(c1ccc2c(c1)OCCO2)C1CCN(C(=O)c2ccccc2)CC1,.,-2,.,.,.,.,.,.,.
Cc1ccc2cc(C(=O)N3CCN(S(=O)(=O)c4cccs4)CC3)[nH]c2c1,.,1,.,.,.,.,.,.,.
O=C(NC(Nc1nc2ccc([N+](=O)[O-])cc2s1)(C(F)(F)F)C(F)(F)F)c1cccnc1,?,-7,-13%,?,-92%,9%,6,-3%,13µM*
Cc1ccc(-c2ccc3c(N)c(C(=O)Nc4ccccc4)sc3n2)cc1,.,-9,.,.,.,.,.,.,.
O=C(NC1CCCCC1)C(c1ccco1)N(Cc1cccs1)C(=O)Cn1nnc2ccccc21 (stereo not drawn),?,3,-11%,8%[38.3 µM],i,-1%,-3,-2%,11µM*
Cc1oc(-c2ccccc2)nc1CNC(=O)Nc1ccccc1Cl,.,0,.,.,.,.,.,.,.
CN(C)S(=O)(=O)c1ccc2nc(NC(=O)c3cccnc3)sc2c1,5%,-2,4%,0%,-14%[57.5 µM],0%,.,.,.
COc1ccc(-c2nc3ccccc3[nH]2)cc1,12%,-11,-9%,0%[38.3 µM],-22%,-4%,.,.,.
Cn1ncc2c(Nc3ccc(Br)cc3)nc(Nc3ccc(Br)cc3)nc21,33µM*,-8,0%,-2%,-1%,-7%,-4,4%,11µM*
Cc1ccc(C2=NN=C(NC(=O)CSc3nncn3C)SC2)cc1,32µM*,-5,15%,?,-5%,2%,-4,323%,45µM*
Cc1cccc(N(C(=O)c2ccco2)C(C(=O)NC2CCCC2)c2ccco2)c1C (stereo not drawn),?,-2,10%,0%,6%,-1%,-5,8%,20µM*
CCCn1c(C2CCCN2c2nc(-c3cccc(Br)c3)cs2)nc2ccccc21 (stereo not drawn),?,1,10µM*,11%,24%,-3%,5,-3%,25µM*
COc1ccc(N(C(=O)c2snc(C(N)=O)c2N)C(C(=O)NC2CCCCC2)c2ccc(C)o2)cc1 (stereo not drawn),?,-9,4%,2%,-4%,3%,2,2%,?
N#Cc1nc(-c2ccc(S(=O)(=O)N3CCCC3)cc2)oc1N1CCC(Cc2ccccc2)CC1,.,5,.,.,.,.,.,.,.
COc1ccc(-c2oc(NC(=O)CCl)c(C#N)c2-c2ccc(OC)cc2)cc1,29µM*,1,-2%,-2%,-59%,-26%,10,79µM*,8.9µM*
CCCCn1nc(C(=O)Nc2nnc(C)s2)c2ccccc2c1=O,.,2,.,.,.,.,.,.,.
CC(=O)NC(c1ccco1)c1cc(F)c2cccnc2c1O (stereo not drawn),.,14,?,-1%,-10%,?,.,.,.
